# Sfp inh – blocks B. subtilis Sfp PPTase activity | Q9F4F7 | Biochemical Sfp PPTase activity, qHTS | Potency, µM, inactives show largest response in the series, negative = inhibition, usual class: inhibitors | 3.5% of 310,000 active | AID 1490;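 note: the enzyme is Sfp with the accession as filed and its product quenches rhodamine fluorescence; 0% = enzyme reaction without inhibitor and -100% = no enzyme wells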
#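 Fluorescence-quenching assay: 15 nM Sfp-PPTase preincubated 15 min at room temperature with compound, then 5 uM rhodamine-CoA and 12.5 uM BHQ-2-labelled YbbR peptide added. Fluorescence (ex 525/em 598 nm) read at start and after 30 min; difference gives rate.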
# VDR inh – inhibitors of human vitamin D receptor. VDR-SRC2-3 peptide fluorescence polarization, 2 h. P11473. 0.93% of 400,000 active. Potency, µM, for inactives: max response, negative = inhibition, most hits filed as inhibitors; note: % is set by controls: 0 for no effect and ±100 for the full control effect
#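 After 23 nl compound addition and a short centrifugation, plates sat for 2 hours at ambient temperature; polarization of fluorescence then indicated loss of VDR binding to peptide SRC2-3.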
# ALOX12 inh – inhibitors of human 12S-lipoxygenase ALOX12; Potency, µM (highest dose often 108 µM), without a hit: at the highest dose activity change, negative = inhibition, most hits filed as inhibitors; 1.1% of 580,000 active; P18054; purified 12hLO, xylenol orange hydroperoxide absorbance; note: % is set by controls: 0 for no effect and ±100 for the full control effect
# Target sequence (P18054 whole entry, looked up): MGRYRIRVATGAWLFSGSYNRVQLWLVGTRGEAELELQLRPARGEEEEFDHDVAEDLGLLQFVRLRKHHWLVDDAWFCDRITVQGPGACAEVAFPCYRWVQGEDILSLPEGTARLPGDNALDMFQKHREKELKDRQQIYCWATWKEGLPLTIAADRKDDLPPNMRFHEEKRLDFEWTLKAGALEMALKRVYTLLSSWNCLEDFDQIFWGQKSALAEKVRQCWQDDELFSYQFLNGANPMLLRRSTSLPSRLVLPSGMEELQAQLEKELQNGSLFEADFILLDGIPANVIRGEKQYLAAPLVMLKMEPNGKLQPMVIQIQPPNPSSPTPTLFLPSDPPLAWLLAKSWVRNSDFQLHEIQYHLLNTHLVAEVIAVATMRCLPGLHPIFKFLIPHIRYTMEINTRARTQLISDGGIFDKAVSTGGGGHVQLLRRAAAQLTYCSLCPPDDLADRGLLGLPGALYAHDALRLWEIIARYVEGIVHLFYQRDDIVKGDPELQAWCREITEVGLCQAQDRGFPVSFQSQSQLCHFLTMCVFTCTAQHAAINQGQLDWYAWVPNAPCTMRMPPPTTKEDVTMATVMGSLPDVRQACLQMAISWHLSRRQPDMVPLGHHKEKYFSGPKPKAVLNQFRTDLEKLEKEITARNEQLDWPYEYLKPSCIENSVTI
#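 Purified human 12hLO at 150 nM in 25 mM Hepes, 0.01% Triton X-100, pH 7.0, preincubated 15 min at room temperature with compound. Reaction started with 40 uM arachidonic acid, 30 min at room temperature. Hydroperoxide measured by Fe-xylenol orange, 573/405 nm absorbance ratio.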
# G9a inh – blocks human histone lysine methyltransferase G9a; Q96KQ7; G9a H3K9 monomethylation, AlphaScreen, 2 h; Potency, µM (highest dose often 102 µM), for inactives: at the highest dose activity, negative = inhibition, most hits filed as inhibitors; 8.8% of 350,000 active; AID 504332; note: % is set by controls: 0 for no effect and ±100 for the full control effect; nearly all actives have a fitted effect of over 75% in size
#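 Step 1: enzyme (final 20 nM) with compound, 15 min RT. Step 2: substrate peptide 500 nM and SAM 20 uM, 2 h RT. Step 3: anti-H3K9me1 antibody and AlphaScreen beads, 10 min, then plate read.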
# GRP78 ERSR act – inducers of ER stress response in human glioma cells | 0.02% of 420,000 active | Potency, µM, for inactives: at the top dose activation, most hits filed as activators | U87-MG GRP78 promoter luciferase reporter, 16 h; note: series mostly up to about 76 µM; % of control where 0% means no effect; nearly all actives have a fitted effect of over 35% in size
#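 Stably transfected U87-MG human glioma cells carrying a GRP78-based luminescent sensor were seeded at 1000 cells/well, pin-dosed with compounds and incubated 16 h. Luciferase reagent was then added, and end-point luminescence was read after 10 min at room temperature.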
# Starred values were filed as active, the others as inactive; ? = inconclusive; . = no result given; ! = repeats disagree; [ ] = remark or other dose. This is one part of a sample in which hits are shown more often than they occur. Calls come from the whole dose curve; as a rule, active = well fitted curve in the direction sought with a large enough effect; inconclusive = small, poorly fitted or top-dose-only effect, or another doubt; inactive = no such curve, though single readings can be large; an effect the other way counts as inactive or inconclusive. Potency is the fitted concentration of half-maximal effect.
SMILES,Sfp inh,VDR inh,ALOX12 inh,G9a inh,GRP78 ERSR act
S=C(Nc1ccccc1)N(Cc1ccccc1)Cc1ccncc1,8.4%,9.4%,?,-7.5%[59 µM],0.3%
Cn1nc(-c2ccc(N3CCCCC3)c(NC(=O)c3ccco3)c2)c2ccccc2c1=O,-27.4%,-15.5%,-13.7%,39.8µM*,-4.2%
O=C(O)c1ccccc1NCN1C(=O)C2CC=C(Cl)CC2C1=O (configuration not stated),17.5%,6.2%,-15.7%,6.6%[2.33 µM],-3.4%
CS(=O)(=O)N1CC2(CCN(Cc3c[nH]c4ccccc34)C2)Cc2ccccc21 (configuration not stated),.,.,-4.5%[6.33 µM],.,.
CCN(CC)S(=O)(=O)c1ccc(OC)c(NC(=O)c2nn(C)c(=O)c3ccccc23)c1,.,.,9.1%,.,.
Cc1cccc(OCc2n[nH]c(=S)n2C2CCCCC2)c1,6.5%,0.1%,?,1.78µM*,-2.6%
Cc1cc(C)nc(SCc2nnc(SCC(=O)Nc3nc(-c4ccccc4)cs3)n2C)n1,-14.2%,-13.1%,0.0%,-0.1%[59 µM],1.3%
Cc1ccc2c(c1)nc1n2[C@@H](CNCc2ccccc2)COC1,.,.,0.8%[176 µM],.,.
COC(=O)c1c(-c2ccc(C(C)(C)C)cc2)csc1NC(=O)C1C2CCC(O2)C1C(=O)O (configuration not stated),11.2µM*,44.7µM*,?,1.78µM*,-1.6%
Cc1cccc(OCCCCn2c(C3CC(=O)N(c4ccc(C)cc4C)C3)nc3ccccc32)c1 (configuration not stated),.,8.2%,17.8µM*,?,-8.1%
CCOC(=O)CN1C(=O)S/C(=C/c2ccc(N3CCCCC3)o2)C1=O,14.1µM*,-14.3%,7.94µM*,3.16µM*,-0.6%
COc1ccc(OC)c(C(=O)CSc2nnc(-c3cccnc3)n2C)c1,9.8%,27.8%,?,17.8µM*,-1.1%
Cc1csc(Nc2ccc3c(n2)CN(Cc2ccc(F)cc2)C(=O)CO3)n1,.,.,32.4%[176 µM],.,.
O=C(O)c1ccc2cccnc2c1O,20µM*,14.5%,15.2%,.,1.1%
CC(=O)Nc1ccc2c(c1)C(=O)c1ccccc1C2=O,-8.6%,-8.1%,-8.5%,-32.8%[59 µM],-2.8%
Cc1nc(C23CC4CC(CC(C4)C2)C3)c(C)o1,.,.,8.5%,.,.
CCOP(=O)(O)c1ccccc1OCCOc1ccccc1P(=O)(O)OCC,-6.5%,-3.1%,-13.5%,44.7µM*,0.5%
Cc1c(C(=O)NNC(=S)Nc2cccc(Cl)c2)nnn1-c1ccccc1,-2.3%,-16.2%,-29.3%,11.2µM*,4.7%
CC(C)(C)c1ccc(C(=S)N2CCN(c3ccccc3)CC2)cc1,50.1µM*,?,10.6%,20µM*,-5.3%
Cc1ccc(C2CC2C(=O)NNC(=S)Nc2ccc(Cl)cc2)cc1 (configuration not stated),-4.8%,-0.1%,44.7µM*,25.1µM*,-4.3%
COc1ccc2nc(SC3CC(=O)N(c4ccc(C)c(C)c4)C3=O)nc(C)c2c1 (configuration not stated),.,.,-7.1%,.,.
COc1ccc(Nc2nnc(SC(C(=O)Nc3cc(C)ccc3C)c3ccccc3)s2)cc1 (configuration not stated),10.7%,-14.7%,?,50.1µM*,-4.4%
Cc1[nH]n(-c2ccccc2)c(=O)c1S(=O)(=O)c1ccccc1,-6.8%,-19.8%,?,44.7µM*,-1.4%
COc1c([N+](=O)[O-])c(=O)n(-c2ccccc2)c2ccccc12,17.8µM*,-12.4%,?,?,-1.4%
O=C1C(O)=C(O)C(=O)c2ccccc21,.,8.91µM*,?,.,8.6%
SMILES,Sfp inh,VDR inh,ALOX12 inh,G9a inh,GRP78 ERSR act
CN(C)S(=O)(=O)N(CC(=O)NCc1ccccc1)c1ccccc1,8.5%,5.9%,?,2.5%[59 µM],-2.0%
COc1cc(/C=N/n2c(C3CCCCC3)n[nH]c2=S)cc(Br)c1O,8.9%,11.5%,?,25.1µM*,-2.7%
O=C1/C(=C/c2cccc(F)c2)CSc2c(F)cccc21,.,.,-12.2%,.,.
CC(C)C(=O)Nc1ccc(F)cc1F,.,.,5.6%,.,.
Cn1c(-c2ccc(Br)cc2)cnc1NCc1cccnc1,-19.3%,-6.7%,?,-11.5%[0.0925 µM],-1.5%
Cc1ccc2c(=O)cc(C(=O)N(Cc3ccc(Cl)cc3)Cc3ccco3)oc2c1,.,.,-9.4%,.,.
COc1ccccc1CC(=O)Nc1nc(-c2ccc(F)c(F)c2)cs1,7.8%,-7.0%,-7.8%,13.1%,1.1%
Cc1ccc2nc(C)cc(C(=O)OC(C)C(=O)Nc3cc(C)on3)c2c1 (configuration not stated),.,.,-29.4%,.,.
O=c1c2ccc(Cl)cc2ncn1Cc1ncc(-c2ccccc2)o1,.,.,15.7%,.,.
Cc1nn(-c2ccccc2)c2c1C(c1ccco1)C(C#N)=C(N)O2 (configuration not stated),-27.4%,-23.1%,?,39.8µM*,4.6%
CCNc1ccc(S(N)(=O)=O)cc1[N+](=O)[O-],4.3%,-5.9%,?,3.55µM*,-4.7%
COc1ccc(S(=O)(=O)N2CC(c3noc(-c4cccnc4)n3)C2)cc1Cl,.,.,2.4%,.,.
COc1ccc(-c2cc(N3CCN(C(=O)c4ccc(C)cc4C)CC3)n[nH]2)cc1,.,.,-10.6%,.,.
CC(C)(C)c1ccc(-c2n[nH]c(=S)n2/N=C/c2ccncc2)cc1,-3.4%,-17.9%,?,2.51µM*,1.1%
CN(c1ccccc1)S(=O)(=O)c1ccc(Cl)c(C(=O)OCn2nnc3ccccc3c2=O)c1,.,.,-22.1%,.,.
Nc1c(C(=O)C2CC2)sc2nc3c(cc12)CCC3,-7.1%,-15.8%,-24.2%,?,5.1%
CCOc1ccc(N2CC(c3nc4ccccc4n3Cc3cccc(C)c3)CC2=O)cc1 (configuration not stated),.,4.6%,-1.8%,?,-4.2%
CCOc1ccc(NC(=O)c2c(NCc3cccs3)sc3c2CCCCC3)cc1,.,2.5%,-27.7%,8.91µM*,0.2%
CCNC(=O)CN1CCN(c2nccc(C3CCCC3)n2)CC1,.,.,23.4%,.,.
CC1(C)CC(=O)C2=C(C1)NC(=O)CC2c1ccc(OCc2ccccc2)cc1 (configuration not stated),.,.,-24.2%,.,.
CCC(C)(C)n1nnnc1C(c1ccc2ncccc2c1)N1CCN(c2ccc(O)cc2)CC1 (configuration not stated),20µM*,-9.4%,-20.1%,10µM*,-6.9%

# Assay outcomes as filed in PubChem.
